SMILES strings stand for the structures. Records with an inconclusive call do not appear. Where a call stands in place of a potency, no number is given. The source made the active and inactive calls. Calls follow the shape of the dose curve; as a rule, active = well fitted activation curve with a large enough effect in the signal ratio in the repeat runs (not every such curve was filed as active); inconclusive = weak or mixed curves; inactive = flat fitted curve, though single readings scatter; the % refers to the signal ratio.

The experiment is described as follows: qHTS assay to identify small molecule agonists of H2AX (AID 1224845). Conditions: CHO-K1 phospho-H2AX Ser139 HTRF, 3 h; series mostly up to 154 µM. An excerpt: National Center for Advancing Translational Sciences [NCATS]
NIH Chemical Genomics Center [NCGC]
U.S. Environmental Protection Agency [EPA]
National Institutes of Environmental Health Sciences [NIEHS]
National Toxicology Program [NTP]
U.S. Food and Drug Administration [FDA]
HTRF phospho-H2AX (Ser139) assay (Cisbio Bioassays, US) enables the quantitative detection of the histone variant H2AX when phosphorylated on serine 139. When double-stranded DNA breaks, either by ionizing radiation or endogenous physiological processes, H2AX becomes phosphorylated at Ser139. This phospho-Ser139 serves as a sensitive biomarker for the detection of such breaks, localizing the site of DNA repair. So, HTRF phospho-H2AX Ser139 is a pertinent assay to study genome stability, the cell cycle, DNA repair, and it serves as a biomarker for cancer, and to understand aging. Wild type CHO-K1 cells were used to identify the inducers of Phospho-H2AX Ser 139 from the Tox21 10K compound collections.
Tox21 Assay Protocol Summary:
The CHO-K1 cells suspended in culture medium containing 10% FBS were dispensed at 1000 cells/ 3 ul/well in 1536-well white wall/solid bottom plates (Greiner Bio-One North America, NC) using a Multidrop Combi (Thermo Fisher Scientific Inc., Waltham, MA). After the assay plates were incubated at 37C overnight, 23 nl of compounds at 15 concentrations (from 5-48 columns) or positive control (from 1 to 4 columns) were transferred to the assay plates using a Pintool station (Wako, San Diego, CA) into each well resulting in a final DMSO concentration of 0.76%. After 3hr incubation at 37C, 1 uL/well Supplemented Lysis buffer (diluted 100 fold blocking reagent in lysis buffer) (HTRF Phospho-H2A.X (S139) Assay kit from Cisbio US Inc., Bedford, MA) was added using a Flying Reagent Dispenser (FRD) (Aurora Discovery, CA). After 10sec spin at 1000 rpm in a plate centrifuge, the assay plates were incubated at room temperature for 30 min. Then followed by the addition of 1 uL/well detection buffer (containing a mixture of two antibodies, one labeled with cryptate, Anti pH2AX (S139)-K and another labeled with d2, Anti H2AX-d2) using FRD. After incubation at room temperature for 24 hr, the time resolved fluorescence at excitation 320 nm and emissions at 665 nm and 620 nm was measured using an Envision plate reader (PerkinElmer, Waltham, MA).
(In general: In qHTS, concentration-response curves come from the screen itself.)
Take `COc1ccc(OC(=O)N(CC(=O)O)Cc2ccc(OCCc3nc(-c4ccccc4)oc3C)cc2)cc1`: the Potency entry was “inactive”.
Regarding `Cc1c(C)c2c(c(C)c1OC(=O)CCC(=O)OCCO)CC[C@@](C)(CCC[C@H](C)CCC[C@H](C)CCCC(C)C)O2`, the Potency result was “inactive”.
On to `CCOC(=O)[C@H](CCc1ccccc1)N[C@@H](C)C(=O)N(CC(=O)O)C1Cc2ccccc2C1`, for which the Potency entry is “inactive”.
The value for `O=C(O)CCC(=O)C(=O)O` was “inactive”.
As to `O=C1C(=O)c2ccccc2C(O)=C1C1CCC(c2ccc(Cl)cc2)CC1` (stereo not given), the Potency result was “inactive”.
For `CC(C)(O)c1ccc(CNC(=O)c2cccnc2Oc2ccc3nonc3c2)cc1`, the Potency result was “inactive”.
Regarding `C(=C\c1ccccc1)/c1ccccc1`, the Potency entry is “inactive”.
As to `Cc1ccc(CO)cc1`, the Potency result is “inactive”.
In the case of `c1ccc2c(c1)CCc1ccccc1N2`, the Potency entry was “inactive”.
Consider `COc1cc(C(=O)NCCCCCC(=O)O)cc(OC)c1OC`, for which the Potency entry was “inactive”.
For the compound `N#CCCN(CCO)CCO`, the Potency result is “inactive”.
As to `C/C=C(/C(=C/C)c1ccc(O)cc1)c1ccc(O)cc1`, the Potency result was “inactive”.
For the compound `CCCCC(CC)COP(=O)(O)O` (stereo not given), the Potency result is “inactive”.
For the compound `CN1CCCC(n2nc(Cc3ccc(Cl)cc3)c3ccccc3c2=O)CC1` (stereo not given), the Potency entry was “inactive”.
With `CC(CCC(=O)O)C(=O)O` (stereo not given), the Potency entry was “inactive”.
Take `Cc1ccccc1N=C(N)Nc1ccccc1C`: the Potency result is “inactive”.
Take `CCCCCC[C@@H](O)C/C=C\CCCCCCCC(=O)O`: the Potency entry was “inactive”.
With `CC(=O)[C@H]1[C@H](C#N)C[C@H]2[C@@H]3CC=C4C[C@@H](O)CC[C@]4(C)[C@H]3CC[C@@]21C` the entry was “inactive”; with `CCCCC(CC)CN` (stereo not given), “inactive”.
The value for `C[C@@]12CCC[C@H]1[C@@H]1CC[C@H]3C[C@@H](O)CC[C@]3(C)[C@H]1CC2` was “inactive”; that for `CCOC(=O)c1ccc(OCCN2C[C@H](O)[C@@H](O)[C@H](O)[C@H]2CO)cc1` was “inactive”.
For `Nc1nnc(-c2ccc([N+](=O)[O-])o2)o1`, the Potency result was “inactive”.
In the case of `C1COC1`, the Potency result was “inactive”.
`CCOC(=O)C1=C(C)NC(C)=C(C(=O)OC)C1c1cccc(Cl)c1Cl` (stereo not given): the Potency entry was “inactive”.
For `CC1(C)[C@@H](OC(=O)CCC(=O)O)CC[C@]2(C)[C@H]3C(=O)C=C4[C@@H]5C[C@@](C)(C(=O)O)CC[C@]5(C)CC[C@@]4(C)[C@]3(C)CC[C@@H]12`, the Potency result is “inactive”.
`O=C1NCCN1CCO`: the Potency result is “inactive”.
For `CCCCCCCC/C=C\CCCCCCCCCCCC(=O)O`, the Potency result is “inactive”.
In the case of `CCCCN1CCCC1C(=O)Nc1c(C)cc(C)cc1C` (stereo not given), the Potency result was “inactive”.
With `CCOC(C)=O`, the Potency entry is “inactive”.
On to `Cc1cc2c(OCC(CNC(C)(C)C)OC(=O)c3ccccc3)cccc2[nH]1` (stereo not given), for which the Potency result was “inactive”.
Consider `CCOC(=O)/C=C/C(=O)OCC`, for which the Potency entry is “inactive”.
Consider `C[C@@H](CN(C)C)CN1c2ccccc2Sc2ccccc21`, for which the Potency entry was “inactive”.
`COc1ccccc1NC(=O)c1cc2ccccc2cc1O`: the Potency entry is “inactive”.
As to `O[C@@H]1CO[C@H]2[C@@H]1OC[C@@H]2O`, the Potency result is “inactive”.
With `CCC1CO1` (stereo not given) the entry was “inactive”; with `O=C(Nc1cccc2c(=O)cc(-c3nn[nH]n3)oc12)c1ccc(OCCCCc2ccccc2)cc1`, “inactive”; with `CC1(C)S[C@@H]2[C@H](NC(=O)C(c3ccccc3)S(=O)(=O)O)C(=O)N2[C@H]1C(=O)O` (stereo not given in full), “inactive”.
`O=C(O)c1ccc(OCCCOc2ccc(C(=O)O)cc2)cc1`: the Potency result is “inactive”.
Take `CC1(CN2CCC(n3c(=O)[nH]c4ccccc43)CC2)OCc2ccccc2-n2cccc21` (stereo not given): the Potency entry is “inactive”.
As for `O=C(/C=C/c1ccccc1)OCCc1ccccc1`, the Potency entry was “inactive”.

For the origin of these results see PubChem BioAssay (Tox21).
